Molecules are shown by their SMILES. A number with no mark means an inactive call. Inconclusive results are not listed. Calls of active or inactive are those of the source. Unless noted, calls come from the whole dose curve; as a rule, active = well fitted curve in the direction sought with a large enough effect in the repeat runs; inconclusive = weak or mixed curves; inactive = no such curve, though single readings can be large; an effect the other way counts as inactive or inconclusive.

Assay [1] is described as follows: qHTS assay to identify small molecule agonists of H2AX (AID 1224845; active = well fitted activation curve with a large enough effect in the signal ratio in the repeat runs, not every such curve was filed as active; the % refers to the signal ratio). In a few lines:
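Wild-type CHO-K1 cells plated overnight, then exposed 3 hr at 37C to compounds at 15 concentrations (0.76% DMSO). Lysed, then HTRF anti-pH2AX(S139)-cryptate/anti-H2AX-d2 detection after 24 hr at room temperature; emissions 665 and 620 nm.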
(In general: Quantitative high-throughput screening tests each substance at several concentrations.)

The nature of assay [2]: qHTS RealTime-Glo MT Cell Viability Assay in HepG2 cells - 24 hour (AID 1224867). Note: nearly all actives have a fitted effect of over 50% in size. The gist of the method:
(§1)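 Cell number in HepG2 cultures estimated from NanoLuc luminescence generated by metabolic reduction of a prosubstrate by living cells. The homogeneous, nonlytic format allowed repeated reads at 0, 8, 16, 24, 32 and 40 h of compound exposure.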

Assay [3] in a line: qHTS RealTime-Glo MT Cell Viability Assay in HEK293 cells - 32 hour (AID 1224868). Note: nearly all actives have a fitted effect of over 50% in size. Note: potency is the fitted concentration of half-maximal effect. In a few lines:
(§2)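 Homogeneous bioluminescent viability format in HEK293 cells (600 cells/well). Following 5 h at 37 C/5% CO2, 23 nL compound was pintooled; the signal was measured repeatedly during 40 h incubation.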

Assay [4] can be described thus: A CellTox Green Cytotoxicity Assay to monitor cytotoxicity in HEK293 cells - 0 hour (AID 1224869). Note: nearly all actives have a fitted effect of over 50% in size. In a few lines:
(§3)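 HEK293 cells, 600/well, were preincubated 5 hours and then exposed to compounds at 37 C for up to 40 hours. A cell-impermeant cyanine dye staining dead-cell DNA was read by fluorescence at 0, 8, 16, 24, 32 and 40 h time points.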

Assay [5] in a line: qHTS RealTime-Glo MT Cell Viability Assay in HepG2 cells - 40 hour (AID 1224870). Note: nearly all actives have a fitted effect of over 50% in size. In a few lines: (§4)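 HepG2 cells mixed with RealTime-Glo MT reagents (NanoLuc plus cell-permeant prosubstrate) were seeded at 600 cells/well, incubated 5 h at 37 C/5% CO2, then pinned with compounds in DMSO; nonlytic luminescence tracked viability during 40 h treatment.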
Assay [6] in a line: A CellTox Green Cytotoxicity Assay to monitor cytotoxicity in HEK293 cells - 40 hour (AID 1224871). Note: nearly all actives have a fitted effect of over 45% in size. Note: potency is the fitted concentration of half-maximal effect. The gist of the method:
as §3

Assay [7] can be described thus: qHTS RealTime-Glo MT Cell Viability Assay in HEK293 cells - 16 hour (AID 1224872). Note: nearly all actives have a fitted effect of over 50% in size. Note: potency is the fitted concentration of half-maximal effect. The gist of the method:
as §2

Assay [8] is described as follows: qHTS RealTime-Glo MT Cell Viability Assay in HepG2 cells - 8 hour (AID 1224873). Note: nearly all actives have a fitted effect of over 55% in size. In a few lines: as §4
Assay [9] in a line: qHTS RealTime-Glo MT Cell Viability Assay in HEK293 cells - 40 hour (AID 1224874). Note: nearly all actives have a fitted effect of over 50% in size. Note: potency is the fitted concentration of half-maximal effect. As to conditions: RealTime-Glo luminescence; max response: active compounds read low. The gist of the method:
(§5)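 600 cells/well were plated with the nonlytic NanoLuc/prosubstrate reagent, pre-incubated 5 h, then given 23 nL of compound in DMSO. Incubation at 37 C for 40 h, with luminescence from viable-cell-reduced substrate read repeatedly from 0 h.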

The nature of assay [10]: A CellTox Green Cytotoxicity Assay to monitor cytotoxicity in HEK293 cells - 24 hour (AID 1224875). Note: series mostly up to about 77 µM; nearly all actives have a fitted effect of over 45% in size. In a few lines:
as §3

A short description of assay [11]: A CellTox Green Cytotoxicity Assay to monitor cytotoxicity in HepG2 cells - 16 hour (AID 1224876). Note: nearly all actives have a fitted effect of over 45% in size. The gist of the method:
(§6)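 HepG2 cells, 600/well, preincubated 5 h with CellTox Green dye, then exposed to Tox21 compounds in DMSO at 37 C for up to 40 h. Dead-cell DNA fluorescence read at the indicated time point.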

A short description of assay [12]: qHTS RealTime-Glo MT Cell Viability Assay in HepG2 cells - 32 hour (AID 1224877). Note: nearly all actives have a fitted effect of over 55% in size. In a few lines: as §1
Assay [13] can be described thus: A CellTox Green Cytotoxicity Assay to monitor cytotoxicity in HepG2 cells - 24 hour (AID 1224878). Note: nearly all actives have a fitted effect of over 45% in size. In a few lines:
as §6

Assay [14] in a line: qHTS RealTime-Glo MT Cell Viability Assay in HEK293 cells - 0 hour (AID 1224880). The gist of the method: as §5
Assay [15] in a line: A CellTox Green Cytotoxicity Assay to monitor cytotoxicity in HEK293 cells - 32 hour (AID 1224881). Note: nearly all actives have a fitted effect of over 40% in size. In a few lines: as §3
The nature of assay [16]: qHTS assay to identify small molecule agonists of H2AX - cell viability counter screen (AID 1224847; calls by dose curve; note: top concentration of the series differs between compounds; nearly all actives have a fitted effect of over 30% in size). In a few lines: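 For this counter screen, overnight-attached CHO-K1 cells received test compounds (15 concentrations, 0.76% DMSO final); 3 hr later at 37C, CellTiter-Glo reagent was added and luminescence recorded after 30 min at room temperature.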
Assay [17] can be described thus: A CellTox Green Cytotoxicity Assay to monitor cytotoxicity in HepG2 cells - 40 hour (AID 1224879). Note: nearly all actives have a fitted effect of over 40% in size. In a few lines:
as §6

Assay [18] in a line: qHTS assay to identify small molecule agonists of the hypoxia (HIF-1) signaling pathway (AID 1224846; active = well fitted activation curve with a large enough effect in the signal ratio in the repeat runs, not every such curve was filed as active; the % refers to the signal ratio). In a few lines:
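HRE-bla ME-180 beta-lactamase reporter cells in medium with 0.5% dialyzed FBS, pre-incubated 5 h then exposed to compounds 17 h at 37C, 5% CO2; reporter induction read with CCF4-AM FRET substrate.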

The nature of assay [19]: qHTS assay to identify small molecule antagonists of the estrogen related receptor (ERR) signaling pathway from Tox21 library (AID 1224848). Note: nearly all actives have a fitted effect of over 50% in size. Note: potency is the fitted concentration of half-maximal effect. In a few lines: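 Cells: ERR line, 2,000/well; 6 h preincubation 37 C/5% CO2. Cpd in DMSO via pin tool; 18 h, 37 C. ONE-Glo, 30 min RT, luminescence.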
The nature of assay [20]: qHTS assay to identify small molecule agonists of the estrogen related receptor (ERR) signaling pathway from Tox21 library (AID 1224849; calls by dose curve; note: nearly all actives have a fitted effect of over 15% in size). In a few lines: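 ERR reporter cells (NTP line) pre-incubated 6 hours at 37 C, then exposed to compounds for 18 hours at 37 C. ONE-Glo luciferase luminescence was read after 30 minutes at room temperature.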
% is set by controls: 0 for no effect and ±100 for the full control effect.

On to `CC(C(=O)O)c1cccc(Oc2ccccc2)c1` (stereo not given), for which the Potency result in assay [1], in [3], in [5], in assay [6], in [7] and in assay [12] was “inactive” each time. For the same molecule, the Potency result in [14] was “inactive”. Moreover, the outcome in assay [2], in assay [4], in assay [8], in [10], in assay [11] and in assay [13] was inactive. Moreover, the molecule was classed as inactive in [15]. Besides, the max response in assay [9] was -2.21%.
Regarding `NCCCC[C@H](N[C@@H](CCc1ccccc1)C(=O)O)C(=O)N1CCC[C@H]1C(=O)O`, the Potency result in assay [1], in assay [3], in assay [5], in assay [6], in [7] and in [12] was “inactive” each time. Also, the Potency entry in assay [17] was “inactive”. Also, the molecule was called inactive in assay [16], in [2], in assay [4], in [8], in [10] and in assay [11]. Moreover, the result in [13] and in [15] was inactive.
As to `CC(=O)c1ccccc1[N+](=O)[O-]`, the molecule was classed as inactive in assay [18], in [16], in [20], in [2], in assay [4] and in assay [8]. Besides, the call in assay [11] and in [15] was inactive. The Potency result in [19], in [3], in assay [6], in [7], in [12] and in assay [17] was “inactive” in each case. For the same molecule, the Potency entry in [14] was “inactive”. In addition, in assay [9], the max response is 21.1%.
As to `NCCCC(N)(C(=O)O)C(F)F` (stereo not given), the Potency result in [1], in assay [3], in [5], in assay [6], in [7] and in assay [12] was “inactive” in each case. In addition, the Potency result in [17] and in [14] was “inactive” throughout. Also, the call in assay [16], in [2], in assay [4], in [8], in assay [10] and in [11] was inactive. The molecule was classed as inactive in assay [13] and in assay [15]. Besides, the max response in assay [9] is 0.24%.
On to `CCN[C@H]1C[C@H](C)S(=O)(=O)c2sc(S(N)(=O)=O)cc21`, for which the Potency result in assay [1], in assay [3], in [5], in assay [6], in assay [7] and in [12] was “inactive” each time. In addition, the Potency result in assay [17] and in assay [14] was “inactive” in each case. Further, the molecule was called inactive in [16], in assay [2], in assay [4], in assay [8], in [10] and in assay [11]. For the same molecule, the molecule was classed as inactive in assay [13] and in [15]. Moreover, the max response in assay [9] is -0.522%.
As to `C[C@H]1[C@H](NC(=O)/C(=N/OC(C)(C)C(=O)O)c2csc(N)n2)C(=O)N1S(=O)(=O)O` (stereo in doubt), the Potency result in assay [1], in [3], in assay [5], in assay [6], in [7] and in assay [12] was “inactive” in each case. Besides, the Potency entry in assay [17] and in [14] was “inactive” each time. In addition, the call in assay [16], in assay [2], in assay [4], in assay [8], in [10] and in assay [11] was inactive. The result in assay [13] and in assay [15] was inactive. Further, the max response in assay [9] is 5.51%.
As for `CCN(Cc1ccccc1)c1ccccc1`, the result in assay [18], in [16], in assay [20], in [2], in assay [4] and in assay [8] was inactive. In addition, the call in assay [10], in [11] and in [13] was inactive. Also, the Potency in assay [19] was 30.3 µM (active); in assay [3], 19.3 µM (active); in assay [6], 43.1 µM (active); in [7] it was 19.3 µM (active); in assay [9], 21.6 µM (active). The Potency result in assay [5], in assay [12], in assay [17] and in [14] was “inactive” in each case.

(Values after PubChem BioAssay (Tox21).)
